Screening results as filed in PubChem BioAssay.
In the library only some 14% were active in any assay of this set; here they are far more common.
HCMV antiviral – qHTS Assay for inhibitors of the human cytomegalovirus (HCMV). HFF cells, HCMV-luciferase reporter, 72 h; active compounds read low. activity change, negative = inhibition, % at 57.5 µM. 4.5% of 410,000 active. AID 1259415, 2018; in the data active means activity change below about -60%; inconclusive means no clear call, values can overlap the other calls; inactive means above about -39%
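Cell-based, HFFs, 1000 cells/well, 16 h 37C; cpds in DMSO + HCMV-luc, MOI 1 PFU/cell; 72 h 37C; OneGlo luminescence after 5 min RT; norm. to buffer vs Salinomycin 10uM.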
Pf growth 48h – Primary qHTS for delayed death inhibitors of the malarial parasite plastid, 48 hour incubation. P. falciparum luciferase growth in erythrocytes, 48 h. Potency, µM (highest dose often 28.7 µM), for the others: at the top dose activity change, negative = inhibition, most hits filed as inhibitors. 5.9% of 310,000 active; further: potency means the concentration at half of the fitted maximal effect
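Erythrocytes infected with P. falciparum carrying an integrated firefly luciferase reporter (2% hematocrit, 0.1% parasitemia final) were exposed to compounds in RPMI 1640 with 0.5% Albumax at 37 C, 5% CO2. Growth inhibition was scored as reduced luminescence.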
Pf growth 96h – Primary qHTS for delayed death inhibitors of the malarial parasite plastid, 96 hour incubation; P. falciparum luciferase reporter growth, 96 h; Potency, µM (titrated, usually from 28.7 µM), without a hit: at the top dose activity change, negative = inhibition, usual class: inhibitors; 6.9% of 320,000 active; further: potency means the concentration at half of the fitted maximal effect
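Infected RBCs, 2% Hct / 0.05% parasitemia final; luciferase-reporter P. falciparum; cpd 96 h, 37 C, 5% CO2; luciferase detection reagent; luminescence.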
Sm TGR block – qHTS Assay for the Inhibitors of Schistosoma Mansoni Peroxiredoxins. Schistosoma mansoni thioredoxin glutathione reductase (TGR), Q962Y6. AID 485364, 2010. purified TGR, DTNB reduction, TNB absorbance 405 nm. 3% of 360,000 active. Potency, µM (highest dose often 114 µM), without a hit: at the top dose activity change, negative = inhibition, actives largely listed as inhibitors; further: potency means the concentration at half of the fitted maximal effect; nearly all actives have a fitted effect of over 60% in size
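Kinetic colorimetric format: TGR-catalysed, NADPH-driven DTNB reduction monitored via TNB absorbance. Enzyme dispensed at 20 nM; compound exposure 15 min at room temperature before reaction start.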
FBPA Giardia inh – qHTS Assay for Inhibitors of Fructose-1,6-bisphosphate Aldolase from Giardia Lamblia; purified Giardia FBPA; Potency, µM (series often up to 59.6 µM), for inactives: top-dose activity, negative = inhibition, usual class: inhibitors; 0.71% of 290,000 active; further: potency means the concentration at half of the fitted maximal effect; nearly all actives have a fitted effect of over 55% in size
Target sequence (A8B2U2 whole entry, looked up): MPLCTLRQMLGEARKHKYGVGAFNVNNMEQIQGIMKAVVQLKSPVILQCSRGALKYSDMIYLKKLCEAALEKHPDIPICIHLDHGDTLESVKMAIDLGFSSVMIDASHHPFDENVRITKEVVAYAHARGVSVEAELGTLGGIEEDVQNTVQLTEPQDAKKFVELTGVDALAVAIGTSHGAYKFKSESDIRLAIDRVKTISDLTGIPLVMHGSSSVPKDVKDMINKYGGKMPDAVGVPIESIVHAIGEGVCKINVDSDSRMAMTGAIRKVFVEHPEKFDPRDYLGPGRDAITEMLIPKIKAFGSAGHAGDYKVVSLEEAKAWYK
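Giardia FBPA (40 nM reagent) was preincubated 10 min at RT with compound (up to 57.5 uM final), then substrate plus GAPDH/TPI/NAD/arsenate coupling system with diaphorase/resazurin was added; resorufin fluorescence (525/598 nm) was read after 20 min.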
Starred values were filed as active, the others as inactive; ? = inconclusive; . = no result given. Unless noted, the call rests on the fitted dose curve; in most records, active means well fitted curve in the direction sought with a large enough effect; inconclusive means small, poorly fitted or top-dose-only effect, or another doubt; inactive means no such curve, though single readings can be large; an effect the other way counts as inactive or inconclusive. On the % scale 0 is the no-effect control and ±100 the full control effect.

SMILES | HCMV antiviral | Pf growth 48h | Pf growth 96h | Sm TGR block | FBPA Giardia inh
CC(C)NS(=O)(=O)c1ccc(Br)c(C(=O)OC(C)C(=O)NC2CCCCC2C)c1 (centres undefined) | -19.3 | ? | 5.7% | -11.2% | .
CN1C(=O)C(n2ccc3ccccc32)c2cc(Cl)ccc21 (centres undefined) | -6.2 | . | . | . | .
Cn1c(=O)[nH]c(=O)c2c1nc(N1CCCCC1)n2CCCSc1nnnn1-c1ccccc1 | 40.2 | ? | ? | 4.5% | -1.3%
CC1(C)CC(=O)C2=C(C1)Nc1cc3c(cc1C2c1ccc(F)cc1)OCO3 (centres undefined) | 14.3 | ? | 5.22µM* | 11.3% | 5.5%
CC(=O)c1cccc(CN2CCC(CO)(CCOc3ccccc3)CC2)c1 | -5.0 | -20.8% | ? | 4.4% | 7.3%
CCOc1ccc(C(=O)Nc2ccc3nc(N4CCN(CC)CC4)cc(C)c3c2)cc1 | ? | 2.33µM* | 18.2% | 2.2% | 2.7%
COc1cccc(OC)c1OCC(O)CN1CCN(c2ccccc2F)CC1 (centres undefined) | ? | -11.6% | 4.65µM* | 0.4% | 0.2%
CCc1cc(C(=O)NNC(=S)NCC2CCCO2)cs1 (centres undefined) | -2.1 | 122.2% | 0.0% | 7.3% | 3.4%
O=C(CN1CCCc2ccccc21)Nc1cccc(S(=O)(=O)N2CCCC2)c1 | -0.4 | . | . | . | .
CC1CCc2nc(NC(=O)c3ccc(N4C(=O)CCC4=O)cc3)sc2C1 (centres undefined) | 8.4 | ? | 9.1% | -7.4% | .
NC(=O)CCn1c(C(=O)c2cccc([N+](=O)[O-])c2)c2ccccc2[n+]1[O-] | 25.3 | 39.4% | 25.3% | -23.9% | -5.1%
CSc1nnc(-c2ccncc2)n1/N=C/c1cn(-c2ccccc2)nc1-c1ccc(Cl)cc1 | 69.3 | 9.28µM* | 0.0% | -1.1% | 0.5%
Cc1ccc(S(=O)(=O)N2CCN(C(=O)C3CSC4(C)CCC(=O)N34)CC2)cc1C (centres undefined) | ? | -14.3% | 2.3% | -11.3% | .
Clc1ccc2c(N/N=C/c3ccccc3Br)ccnc2c1 | -64.1* | 0.657µM* | 0.522µM* | -3.2% | -3.0%
Cc1ccc(-n2nc3c(c2NC(=O)c2ccc4c(c2)OCO4)CS(=O)(=O)C3)cc1C | -38.5 | -22.6% | ? | 0.0% | .
COc1ccc(CCNC(=O)CSc2ccccc2)cc1OC | -30.2 | -13.9% | -2.1% | 4.4% | 0.0%
COc1ccc(CNC(=O)c2ccc(-c3nc(CSc4ccc(C)cc4)c(C)o3)cc2)c(OC)c1 | 11.8 | . | . | -6.2% | .
O=C(Nc1ccc2c(c1)CCCN2C(=O)c1cccs1)c1ccccc1C(F)(F)F | -71.5* | . | . | 2.1% | .
Cc1ccc2nc(C3CCCCC3)c(Cc3ccccc3)n2c1 | -15.2 | . | . | . | .
COc1cc(/C=C(/NC(=O)c2ccccc2)C(=O)Nc2ccc(O)cc2)c([N+](=O)[O-])cc1OC | -73.2* | 1.1% | 10.4µM* | -8.4% | -3.9%
CCN(CC)CCOc1ccc(C(O)(Cc2ccc(Cl)cc2)c2ccc(C)cc2)cc1 (centres undefined) | . | 13.5µM* | 9.53µM* | . | 0.5%
COc1ccc(-c2nc3ccccc3c(=O)n2N)cc1 | 12.6 | 35.0% | 31.5% | 14.6% | 0.6%
O=c1[nH]c(C2CCN(S(=O)(=O)c3cccc([N+](=O)[O-])c3)CC2)nc2c1nnn2Cc1ccccc1 | -28.8 | 8.28µM* | 43.3% | 0.0% | .
CCN(Cc1ccncc1)C(=S)Nc1ccccc1 | -11.2 | 23.7% | 2.94µM* | 7.6% | -13.1%
CCOC(=O)[C@]12Cc3cc(Cl)ccc3[C@H]1N(C)C(=O)c1cc(OC)ccc12 | -96.5* | . | . | . | .
SMILES | HCMV antiviral | Pf growth 48h | Pf growth 96h | Sm TGR block | FBPA Giardia inh
COc1cc2[nH]c(Cl)c([N+](=O)[O-])c2cc1OC | 3.3 | -1.2% | 2.9% | 2µM* | 5µM*
Cc1cc(OCc2nc(N)nc(N)c2-c2ccc(Cl)c(Cl)c2)ccc1[N+](=O)[O-] | -100.1* | . | . | . | .
CC(=O)Nc1ccc(C(=O)N/N=C/c2cccnc2)cc1 | 39.4 | 0.0% | 3.7µM* | 2.1% | 2.3%
CC(C)N1CC(C(=O)Nc2cccc([N+](=O)[O-])c2)CC1=O (centres undefined) | 31.7 | 14.1% | -9.7% | -5.8% | -1.3%
Cc1ccc(-c2nnc(Nc3ccc(Br)cc3)c3ccccc23)cc1S(=O)(=O)N1CCOCC1 | -14.1 | . | . | 3.5% | .
Cc1cc(C)c(C(=O)COc2cccnc2[N+](=O)[O-])cc1C | -33.3 | 5.8% | . | 15.8µM* | ?
COc1ccc(NC(=S)N(CCN(C)C)C(C)c2ccco2)cc1Cl (centres undefined) | ? | -13.0% | 10.4µM* | 0.8% | -5.8%
CC1CCN(c2c(NCc3ccc(C(=O)N4CCc5ccccc54)cc3)c(=O)c2=O)CC1 | -84.2* | . | -105.2% | -4.6% | 0.0%
Cc1ccc(Cl)cc1NC(=O)COCc1cc(-c2ccco2)on1 | 0.0 | . | . | -10.6% | .
O=C(COc1ccc(F)cc1Cl)Nc1nc(-c2ccccn2)cs1 | -81.6* | ? | 13.1µM* | -6.4% | .
Cc1cccc(NC(=O)CN(C)C(C)C(=O)Nc2ccc(S(=O)(=O)N3CCCC3)cc2)c1C (centres undefined) | 1.2 | 13.1µM* | ? | -9.8% | .
Nc1nonc1-n1nnc(C(=O)N/N=C/c2cccnc2)c1-c1ccccc1 | -7.5 | ? | 11.7µM* | -6.8% | -0.8%
COc1ccc(OC)c(N(CC(=O)NCc2ccccc2)S(=O)(=O)c2ccccc2)c1 | 4.7 | . | . | 7.3% | .
CCOC(=O)C1CCN(C(=O)c2ccccc2NS(=O)(=O)c2ccccc2)CC1 | -17.2 | 22.5% | -59.6% | 8.2% | 17.4%
Cc1ccc(Nc2nc(Nc3ccc(C)cc3)nc(SC3=NCCS3)n2)cc1 | -4.7 | . | 13.1µM* | 7.3% | -1.1%
Cc1cc(C)n(Cc2ccc(NC(=O)c3ccc(COc4ccccc4Br)cc3)cc2)n1 | -90.4* | ? | ? | -11.9% | -4.6%
COCc1cccc(-c2csc(C(O)c3ccccc3)n2)c1 (centres undefined) | -20.7 | . | . | . | .
CCOc1cc(C(=S)N2CCCC2)ccc1OCC(=O)Nc1c(C)cc(C)cc1C | 13.2 | 2.33µM* | 41.1% | 0.7% | -3.2%
O=C(C[n+]1cc(-c2ccccc2)n2c1CCC2)OCc1ccccc1 | -6.4 | 3.3% | ? | -0.3% | -0.1%
Cc1nn(CC(=O)NCCc2ccc(Cl)cc2)c(=O)c2cccn12 | 0.0 | 10.3% | 4.2% | -1.5% | -5.5%
CC(=O)c1ccc(NC(=O)C2Cc3ccccc3CN2C(=O)c2ccccc2)cc1 (centres undefined) | 36.2 | -21.3% | 14.7µM* | -1.1% | -22.7%
CC(=O)Oc1ccc2c(c1)CCC1C2CC[C@]2(C)C(OC(C)=O)CCC12 (some centres undefined) | . | . | . | . | -9.6%
O=C(COC(=O)CCOc1ccccc1)NCc1ccco1 | -12.1 | -8.0% | 1.6% | 35.5µM* | 0.8%
